Screens (PubChem)
Gal4-VP16 FLuc: inhibits Gal4-VP16 luciferase reporter, ROR gamma counter-screen | Drosophila S2 Gal4-VP16 UAS-luciferase, luminescence, 20 h | Potency, µM (doses to about 53.6 µM), for the others: at the highest dose activity, negative = inhibition, most hits filed as inhibitors | actives 3.5% (n = 310,000);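 note: Gal4-VP16 expression switched on by copper sulfate through the metallothionein promoter; potency is the fitted concentration of half-maximal effect; % is set by controls: 0 for no effect and ±100 for the full control effect; nearly all actives have a fitted effect of over 50% in size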
Giardia killer: kills Giardia lamblia. Giardia lamblia trophozoite viability. activity change, % at 7.66 µM, hits read low. actives 0.15% (n = 340,000); in the data active = activity change below about -80%; inconclusive = between about -30% and that limit;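 note: parasites exposed to compound for two days anaerobically before the ATP read; % is set by controls: 0 for no effect and ±100 for the full control effect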
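Killing of trophozoites was scored by loss of ATP luminescence after a 48 hrs anaerobic exposure to compounds at 37 deg C, using 100 cells per well.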
RORgamma inh: blocks mouse ROR gamma transcriptional activity. Drosophila S2 Gal4-RORgamma UAS-luciferase reporter, 20 h. P51450. Potency, µM (highest dose often 53.6 µM), for the others: top-dose activity change, negative = inhibition, actives largely listed as inhibitors. actives 5.4% (n = 310,000); note: potency is the fitted concentration of half-maximal effect; % is set by controls: 0 for no effect and ±100 for the full control effect; nearly all actives have a fitted effect of over 60% in size
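Stably transfected Drosophila Schneider cells are the test system, with ROR gamma fused to Gal4 and luciferase under UAS control; luminescence is read after 20 hr of 700 uM copper sulfate induction at ambient temperature.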
a7 integrin act: activates integrin-mediated alleviation for muscular dystrophy. Potency, µM (series often up to 38.3 µM), for the others: top-dose activation, most hits filed as activators. alpha7betagal myoblasts, beta-gal FDG fluorescence, 48 h. actives 0.064% (n = 350,000);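 note: potency is the fitted concentration of half-maximal effect; 100% = response of the positive control SU9516; nearly all actives have a fitted effect of over 60% in size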
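alpha7betagal+/- myoblasts (passage 13, 250/well) treated 48 h at 37C with compounds at 1:260 dilution of DMSO stock. Lysed, then beta-galactosidase activity read as FDG fluorescence (ex 480/em 540) after 30 min, with pre-read for autofluorescence.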
ERG Ets-DNA blk: blocks human ERG Ets domain binding to DNA. actives 0.028% (n = 370,000). fluorescence polarization, His-ERG Ets domain / labelled DNA. Potency, µM (highest dose often 76.9 µM), for inactives: at the highest dose FP activity, negative = inhibition, hits mostly inhibitors; active = well fitted inhibition curve with a large enough effect in the polarisation, with a control signal flat; inconclusive = small, poorly fitted or top-dose-only effect, or effect the other way, or a change in a side signal; inactive = no such curve, though single readings can be large or run the other way; the % refers to the polarisation;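 note: polarization taken with two DNA probes labelled with fluorescein and Texas red; potency is the fitted concentration of half-maximal effect; % of control where 0% means no effect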
Target sequence (P11308 whole entry, looked up, the tested form may be a part): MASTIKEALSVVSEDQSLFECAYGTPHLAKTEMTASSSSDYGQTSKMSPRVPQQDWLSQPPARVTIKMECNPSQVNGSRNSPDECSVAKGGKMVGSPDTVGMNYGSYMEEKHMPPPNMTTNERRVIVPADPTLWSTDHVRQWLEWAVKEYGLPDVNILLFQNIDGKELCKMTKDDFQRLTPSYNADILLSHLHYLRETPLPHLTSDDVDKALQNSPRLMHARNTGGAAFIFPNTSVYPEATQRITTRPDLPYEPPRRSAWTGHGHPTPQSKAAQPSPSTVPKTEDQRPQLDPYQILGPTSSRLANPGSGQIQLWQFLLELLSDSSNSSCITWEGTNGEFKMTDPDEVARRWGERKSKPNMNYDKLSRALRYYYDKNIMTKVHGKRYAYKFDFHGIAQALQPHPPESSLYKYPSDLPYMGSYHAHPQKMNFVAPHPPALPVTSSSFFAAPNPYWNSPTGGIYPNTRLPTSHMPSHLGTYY
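His-tagged ERG Ets domain (1 uM in the protein solution; 300mM KCl, 50mM Tris-HCl, 1mM EDTA, 1mM DTT, pH 7.5) received compound, then a probe mix of 5 nM fluorescein-DNA and 100nM Texas-615-DNA. Fluorescence polarization was read for both dyes.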
Active calls of the source: *; ? = inconclusive; · = no result shown; [ ] = remark or other dose. The sample as a whole holds a higher share of hits than the screen did. Unless noted, calls come from the whole dose curve; as a rule, active = well fitted curve in the direction sought with a large enough effect; inconclusive = small, poorly fitted or top-dose-only effect, or another doubt; inactive = no such curve, though single readings can be large; an effect the other way counts as inactive or inconclusive.

SMILES	Gal4-VP16 FLuc	Giardia killer	RORgamma inh	a7 integrin act	ERG Ets-DNA blk
COc1cc2c3nnc(-c4ccc(F)cc4)c-3cn(Cc3ccc(C)cc3)c2cc1OC	3.98µM*	14.3	5.01µM*	-12.0%	0.1%
O=C(NC1C2CC3CC(C2)CC1C3)C1CC1 (stereo not drawn)	-8.8%	3.7	31.8%	-12.0%	-8.0%
Cc1cccc(C#Cc2ccccc2)n1	?	-11.1	14.1µM*	·	8.4%
CCC1Oc2ccc(C)cc2N(CC(=O)NCc2cc(OC)ccc2OC)C1=O (stereo not drawn)	-11.8%	5.4	-29.3%	-9.9%	·
C=CCNC(=S)/N=c1/ccccn1C	-3.5%	4.3	-13.8%	-5.3%	3.9%
CC(NC(=S)Nc1ccc(Cl)cc1)C(c1ccccc1)N1CCOCC1 (stereo not drawn)	6.31µM*	2.5	6.31µM*	-25.8%	-6.2%
COc1ccc(N2C(=O)CC(Sc3nnnn3-c3ccc(F)cc3)C2=O)cc1 (stereo not drawn)	-15.5%[10 µM]	-1.7	11.2µM*	-60.3%	-11.4%
CCOc1ccc(NC(=S)NC(=O)c2c(Br)cnn2C)c([N+](=O)[O-])c1	-0.6%	-1.1	?	16.3%	-23.3%
CCCNC(=O)NCCc1c(C)[nH]c2ccccc12	-1.0%	-22.7	0.1%	16.8%	-8.3%
COc1cc(/C=C/C(=O)NCCn2c(C)cc3ccccc32)cc(OC)c1OC	-5.9%	-4.2	39.7%	6.4%	0.4%
CCCCCCC(C)OC(=O)c1ccccc1C(=O)O (stereo not drawn)	-1.7%	3.7	13.3%	-13.1%	-1.0%
COc1cc(=O)n(C)c2ccccc12	0.0%	11.2	12.6µM*	2.24µM*	·
CCc1ccc(S(=O)(=O)Nc2cc(SCC(=O)O)c(O)c3ccccc23)cc1	?	-6.9	-38.0%	-36.6%	-1.3%
CCCN(CC1CC1)C(=S)NC(=O)C1CC1	12.6µM*	2.3	3.98µM*	-9.8%	-11.4%
O=c1c(-c2ccc(F)cc2)nc2cncnc2n1C1CC1	-14.8%	·	-12.4%	·	·
COC(=O)c1ccc(C2NC(=S)N(c3ccccc3)C(C)=C2C(=O)Nc2ccccc2OC)cc1 (stereo not drawn)	?	-1.6	10µM*	7.5%	2.1%
CC1CCN(c2ccc(NC(=S)NC(=O)c3ccc(-c4cccc([N+](=O)[O-])c4)o3)cc2)CC1	7.08µM*	6.4	1.58µM*	22.2%	-1.6%
O=C(c1ccccc1)N1CCN(c2nc3ccc([N+](=O)[O-])cc3s2)CC1	8.91µM*	-11.1	?	-5.2%	-22.4%
Cc1ccn(CC(=O)N/N=C/c2cc([N+](=O)[O-])ccc2O)n1	8.91µM*	-9.6	?	2.1%	-2.5%
Cc1cccc(NNC(=S)Nc2c(C)cccc2C)c1	3.16µM*	-2.6	3.98µM*	1.0%	-8.0%
COc1ccc(N(/N=C2\Sc3ccccc3C2=O)C(C)=O)cc1	19.1%	-2.7	?	15.9%	-1.6%
CCOc1ccc(C(=O)NC(=S)N2CCN(c3ccc(C(F)(F)F)cc3[N+](=O)[O-])CC2)cc1	0.251µM*	7.3	0.316µM*	-0.4%	-3.1%
O=C(NC(=S)N1CCCc2ccccc21)c1ccco1	?	-17.8	?	-33.7%	3.9%
Fc1cccc(/C=N/Nc2nc3ccccc3[nH]2)c1	?	5.6	10µM*	-14.5%	13.6%
CCOc1ccc(NC(=S)NC(=O)c2cccnc2)c([N+](=O)[O-])c1	17.8µM*	-5.7	20µM*	-21.7%	-6.7%
SMILES	Gal4-VP16 FLuc	Giardia killer	RORgamma inh	a7 integrin act	ERG Ets-DNA blk
C=CCC(O)CC1C2C(CC(O)CC=C)C3C1C3C2OC(C)(C)C (stereo not drawn)	0.8%[10 µM]	·	-5.5%[10 µM]	·	·
Cc1cccc(C(=O)NNC(=O)C(=O)NC(C)(C)C)c1	-2.3%	-1.8	12.6µM*	-5.8%	10.3%
COc1ccc(N2C(=O)CC(Sc3nc4ccccc4s3)C2=O)cc1OC (stereo not drawn)	5.62µM*	44.6	6.31µM*	-70.4%	2.2%
Cc1ccc(-n2c(SCC(N)=O)nc3c(c2=O)C2(CCCC2)Cc2ccccc2-3)cc1	?	-8.4	26.5%	1.4%	-0.5%
O=C(NC(=S)NNC(=O)c1ccco1)c1ccccc1	11.2µM*	-2.6	11.2µM*	-7.3%	11.7%
COc1ccc(C(=O)N2CCc3ccccc3C2)cc1S(=O)(=O)N1CCCC1	·	·	·	-1.8%	·
Cc1cccc(C(=O)NC(=S)NCc2cccnc2)c1	?	7.0	15.8µM*	-19.7%	-7.1%
COC(=O)c1cn(NC(=O)c2cnccn2)c(=O)c2ccccc12	?	-6.7	12.6µM*	-36.1%	-5.2%
Cc1cc(=O)[nH]c2nnc(SCc3ccccc3F)n12	·	·	·	·	-1.3%
CC1CCC(NC(=O)c2ccc3c(c2)N(Cc2ccccc2)C(=O)c2ccccc2S3=O)CC1 (stereo not drawn)	·	·	·	·	-2.6%
CN(C)c1ccc(/C=N/NC(=O)c2ccccn2)cc1	?	-13.2	-44.0%	12.0%	-2.2%
COc1ccc(C(=O)Nn2c(SCC(=O)NCc3ccco3)nc3ccccc3c2=O)cc1	8.91µM*	-16.1	10µM*	20.8%	2.7%
CCN(C(=O)c1c(C)oc2ncn(CC(C)C)c(=O)c12)c1cccc(Cl)c1	·	·	·	·	3.4%
COc1ccc(CCNc2ncnc3nc[nH]c23)cc1	·	-18.0	·	·	·
Cc1cc(N2CCN(C)CC2)nc2ccc(NC(=O)Nc3ccccc3Br)cc12	·	·	·	·	0.9%
COc1cc(C(=O)N/N=C/c2ccc(OC(=O)c3cccc(C)c3)cc2)ccc1O	-14.4%	33.4	27.3%	-16.4%	-1.8%
COC(=O)c1cc2ccccc2c([N+](=O)[O-])c1O	·	-14.5	·	-16.9%	11.2%
COc1ccc(/C=N/OC/C(O)=C(\C#N)c2nc3ccccc3[nH]2)cc1	?	0.1	11.2µM*	-16.4%	-3.8%
Cc1ccc(-c2n[nH]c(=S)n2/N=C/c2c(C)[nH]n(-c3ccccc3)c2=O)cc1	-26.2%	-14.4	10µM*	8.7%	12.1%
Cc1ccc(OCC(=O)NNC(=O)CSc2ncnc3sc(C)c(C)c23)cc1	4.1%	-17.5	-14.8%	8.8%	-10.8%
O=C(Nc1ccc(Br)cn1)c1ccc2ccccc2c1	3.3%	-21.1	3.1%	-17.0%	-3.0%
Clc1cccc(N2CCN(c3nnnn3-c3ccccc3)CC2)c1	-8.4%	24.7	16.5%	?	1.0%
COc1ccc(NC(=O)C2=C(C)Nc3ncnn3C2c2sccc2C)cc1 (stereo not drawn)	·	·	·	·	-1.9%
Cc1ccccc1Cn1c(Cc2ccccc2)nc2ccccc21	?	5.4	5.62µM*	12.0%	3.8%
COc1ccc(OC)c(NC(=O)COC(=O)COc2c(Cl)cc(Cl)c3ccc(C)nc23)c1	·	0.2	·	30.2%	-1.4%
CN(C(=O)COC(=O)c1cc(S(=O)(=O)N2CCOCC2)ccc1F)C1CCS(=O)(=O)C1 (stereo not drawn)	·	13.4	·	16.4%	?
NC(=O)N/N=C\c1ccc([N+](=O)[O-])o1	-6.9%[17 µM]	·	?	·	·
C/C=C/C=C/C(=O)Nc1nccs1	5.62µM*	-4.5	10µM*	-25.7%	-2.8%
Cc1cc(=O)[nH]c(SCC(=O)c2ccc(C(C)C)cc2)n1	?	-14.0	1.12µM*	-7.7%	-5.4%
